Results on 40 compounds are retold here after PubChem BioAssay (NCI).

The panel holds about 83,000 compounds, 20% with a hit somewhere; the sample as a whole holds those more often.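 96-well plates, one dose, 48 hours. Percent growth reported; active if below 10.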 Calls of active or inactive are those of the source.

For the test, the system named is HL-60(TB) leukemia. The experiment in a line: NCI-60 one-dose screen, 48 h (100 = growth as untreated, 0 = no growth, -100 = all killed). The conditions noted are these: 10 µM unless noted.
Take `COCc1nc(NS(=O)(=O)c2ccc(N)cc2)nc(C)c1Br`: the growth is 114% (inactive).

Regarding `Nc1c(C(=O)Nc2cccc3ccccc23)sc2nc3c(cc12)CCCCCC3`, the growth was -31% (active).

Regarding `COc1ccc(C2C(C#N)=C(N)Oc3c2sc2c(F)cccc32)cc1` (stereo not given), the growth was -29% (active).

As to `COc1ccc(C2=NN(C(C)=O)C(c3cccc(Nc4ccnc5cc(Cl)ccc45)c3)C2)cc1` (stereo not given), the growth was 57.2% (inactive).

As for `O=C(NC1CCC(Br)CC1)C1CCCC(S(=O)(=O)NC2CCCCC2)C1` (stereo not given), the growth is 4.46% [25 µM] (active).

For `CCCN1C(=O)CSC1=Nc1ccc2cc3ccc(N=C4SCC(=O)N4CCC)cc3nc2c1`, the growth is 8.32% (active).

`S=C(S)Oc1cccc2cccnc12`: the growth was 80.7% (inactive).

As for `Cc1nc2c(O)cccc2cc1CO`, the growth was 81.7% (inactive).

With `COC(=O)C(CCC(=O)CCl)N1C(=O)c2ccccc2C1=O` (stereo not given), the growth is 84.5% (inactive).

As to `CC(C)c1ccc(-n2c(=S)[nH]c3sc4cc(O)ccc4c3c2=O)cc1`, the growth was 99.4% (inactive).

For `Cn1cc(-c2ccc3ncc(-c4ccc(CC(=O)Nc5cc(C(C)(C)C)nn5C)cc4)cc3c2)cn1`, the growth is -36.7% [30 µM] (active).

For the compound `CCCCCCCCCCCC1=NC(C)(C)CN1C(C)(C)CO`, the growth is 58.3% (inactive).

Regarding `COc1cc(C(=O)O)c(O)c(C(C)(C)C)c1`, the growth is 106% (inactive).

For `CC(CNC(Cc1ccccc1)c1ccccc1)NC(Cc1ccccc1)c1ccccc1` (stereo not given), the growth is 26.2% (inactive).

For the compound `Cc1ccc(Nc2cc(N)nc(N)n2)cc1`, the growth is 99.6% (inactive).

As to `COc1ccc(C/C(C)=C(/c2ccc(OCCN3CCCCCC3)cc2)c2ccc(OC(=O)NCc3ccccc3)cc2)cc1`, the growth is 45% (inactive).

For the compound `CCCCc1oc2ccccc2c1C(=O)c1ccc(O)cc1`, the growth is 68% (inactive).

As for `CC(=O)Nc1c(C(=O)Nc2ccccc2)sc2nc3c(cc12)C(OC(C)=O)CCC3` (stereo not given), the growth was 18.6% (inactive).

For the compound `CCN1CCN(c2cc(-c3cn[nH]c3-c3cc(C)cc(OC)c3)nc(-c3cccnc3)n2)CC1`, the growth was 64.9% (inactive).

In the case of `C=C1C(=O)O[C@H]2[C@H]1CC/C(COC(=O)NCc1ccc(Cn3c(=O)sn(CCCCl)c3=O)cc1)=C\CC[C@@]1(C)O[C@@H]21`, the growth was -50.6% (active).

With `Nc1c2c(nc3ccc(Cl)cc13)CC(c1ccccc1)CC2=O` (stereo not given), the growth was 11% (inactive).

On to `O=C(Nc1ccc(-c2ccnc(Nc3ccc(N4CCOCC4)cc3)n2)cc1)[C@@H]1CCCN1`, for which the growth was 39.8% (inactive).

Turning to `O=C1CCC(=O)N1C1CCCCC1`, the growth is 92.5% (inactive).

As for `Cc1cc2nc3c4ccccc4n(CCN(C)C)c3nc2cc1C`, the growth is 8.35% (active).

In the case of `Cc1ccc(C)n1/C=C/n1c(C)ccc1C`, the growth was 128% (inactive).

Consider `C=C1C(=O)O[C@H]2[C@H]1CC/C(COC(=O)NCc1[nH]nc3ccccc13)=C\CC[C@@]1(C)O[C@@H]21`, for which the growth was -51% (active).

In the case of `CN1CCN(C(=O)OCc2nc3c(N4CCOCC4)nc(Cl)nc3n2C)CC1`, the growth is -53.4% (active).

As to `O=c1ccn(C2CC(O)C(COC(c3ccccc3)(c3ccccc3)c3ccccc3)O2)c(=O)[nH]1` (stereo not given), the growth was 10.1% [100 µM] (inactive).

Regarding `CC(=O)Nc1ccc2nc3ccc(NC(C)=O)cc3[n+](-c3ccccc3)c2c1`, the growth is 4% (active).

In the case of `O=C1c2[nH]cc(CN[C@@H]3CCCN3)c2C(=O)c2c1c(O)c1ccccc1c2O`, the growth is -73% (active).

For the compound `CC(=O)OC/C(C)=C\CC(C)COC(C)=O` (stereo not given), the growth was 101% (inactive).

As to `NC(N)=N/N=C(\c1ccccc1)C(O)c1ccccc1` (stereo not given), the growth was 96.7% (inactive).

Regarding `N#Cc1c(-c2ccc(Cl)cc2)nc(NN2C(=O)c3ccccc3C2=O)nc1N1CCOCC1`, the growth is 99.8% (inactive).

In the case of `COc1ccc2c(c1)sc1nc(-c3ccccc3)c(-c3ccsc3)n12`, the growth is 14.2% (inactive).

`c1ccc2cc(Cn3c(-c4cccc5ccccc45)[n+](Cc4ccc5ccccc5c4)c4c5ccccc5c5ccccc5c43)ccc2c1`: the growth was -54.6% (active).

With `CC1=C(SCCC(=O)OC(C[Se]C2=C(C)C(=O)c3ccccc3C2=O)C(=O)NCCCCCC(=O)OCc2ccccc2)C(=O)c2ccccc2C1=O` (stereo not given), the growth is -1.59% (active).

`O=C1CCC(=O)N1Cc1ccccc1`: the growth is 102% (inactive).

Turning to `O=C(O)c1ccc(NC(=O)c2ccc(-c3cccc([N+](=O)[O-])c3)o2)cc1`, the growth was 105% (inactive).

Regarding `Cc1cc2c(-c3nc4ccccc4n3C)c(O)c(O)cc2c(O)c1-c1c(C)cc2c(-c3nc4ccccc4n3C)c(O)c(O)cc2c1O`, the growth was 76.7% (inactive).

On to `O=[N+]([O-])C1CC2C=CC1C2` (stereo not given), for which the growth was 97.6% (inactive).
